# AmpC no deterg – blocks E. coli AmpC beta-lactamase in detergent-free assay; AmpC nitrocefin hydrolysis, absorbance 480 nm, 0.0001% Triton; Potency, µM (top dose mostly 57.1 µM), for inactives: at the highest dose activity change, negative = inhibition, actives largely listed as inhibitors; actives 0.52% (n = 330,000);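 further: plate controls were no compound for no effect and no enzyme for full effect; nearly all actives have a fitted effect of over 20% in size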
# Target sequence (P00811 whole entry, looked up): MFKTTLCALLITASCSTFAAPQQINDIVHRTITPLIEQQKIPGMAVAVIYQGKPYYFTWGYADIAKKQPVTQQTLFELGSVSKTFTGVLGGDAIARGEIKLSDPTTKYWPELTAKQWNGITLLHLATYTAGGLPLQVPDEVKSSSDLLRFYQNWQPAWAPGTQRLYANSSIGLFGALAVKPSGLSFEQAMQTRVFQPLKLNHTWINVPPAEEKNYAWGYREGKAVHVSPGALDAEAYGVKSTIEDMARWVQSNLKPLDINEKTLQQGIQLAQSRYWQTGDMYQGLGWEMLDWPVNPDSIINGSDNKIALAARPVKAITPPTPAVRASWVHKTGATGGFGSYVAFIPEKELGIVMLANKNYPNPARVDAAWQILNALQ
#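 AmpC (5.3 nM in the dispensed reagent) in 20 mM phosphate pH 7.0 with 0.01% (detergent screen) or 0.0001% Triton X-100 was preincubated with compounds for 15 min at room temperature. Nitrocefin was then added from an 800 uM solution, and hydrolysis was followed at 480 nm.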
# Pf growth 96h – P. falciparum growth inhibition at 96 hour, primary screen for plastid delayed-death inhibitors. AID 504834. P. falciparum luciferase reporter growth, 96 h. Potency, µM (highest dose often 28.7 µM), without a hit: at the highest dose activity change, negative = inhibition, most hits filed as inhibitors. actives 6.9% (n = 320,000); further: on the % scale 0 is the no-effect control and ±100 the full control effect
#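 Two parasite generations (96 h, 37 C, 5% CO2) of compound exposure in infected erythrocytes (0.05% parasitemia, 2% hematocrit). Luciferase-reporter P. falciparum; decreased luminescence indicates inhibited growth, aimed at apicoplast-acting delayed death.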
# AMA1 RON2 block – disrupts binding of P. falciparum AMA1 to RON2; AlphaScreen AMA1-biotinylated RON2 peptide binding; Potency, µM (series often up to 58.2 µM), for inactives: at the highest dose activity change, negative = inhibition, most hits filed as inhibitors; actives 0.2% (n = 360,000);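 further: 0% = vehicle wells and -100% = peptide control; nearly all actives have a fitted effect of over 45% in size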
#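 AMA1 (3D7) with his tag at 25 nM final met compounds first, then biotinylated RON2 peptide at 25 nM; detection used donor plus acceptor beads, 10 µg/mL apiece, read by AlphaScreen after 30 min at room temperature.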
# Pf growth 48h – P. falciparum growth inhibition at 48 hours (one generation). P. falciparum luciferase growth in erythrocytes, 48 h. actives 5.9% (n = 310,000). Potency, µM (highest dose often 28.7 µM), for inactives: top-dose activity change, negative = inhibition, actives largely listed as inhibitors. AID 504832; further: on the % scale 0 is the no-effect control and ±100 the full control effect
#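 First compound was added to culture medium, then infected red cells at 0.1% parasitemia and 2% hematocrit (final). After incubation at 37 C under 5% CO2, luciferase detection reagent was dispensed and light output recorded.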
# HCV inhibitor – blocks hepatitis C virus. Potency, µM (series often up to 41.8 µM), without a hit: at the top dose activity change, negative = inhibition, usual class: inhibitors. AID 651820. actives 3.4% (n = 340,000). Huh7.5.1 HCVcc-Cre infection, luciferase reporter, 44 h; further: on the % scale 0 is the no-effect control and ±100 the full control effect
#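 Infectious HCVcc-Cre (~0.5 moi) was added to cells just after compound, with cells seeded 4 h earlier at 1,000 per well. Luciferase activity after 44 h culture reported infection; substrate was incubated 15 min at room temperature before reading.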
# AmpC inh detg – blocks E. coli AmpC beta-lactamase in detergent assay; AmpC hydrolysis of nitrocefin, absorbance 480 nm, 0.01% Triton; actives 0.041% (n = 370,000); P00811; Potency, µM (series often up to 114 µM), for the others: at the top dose activity change, negative = inhibition, hits mostly inhibitors; AID 485294;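 further: 0% = no-compound wells and -100% = no-enzyme wells; nearly all actives have a fitted effect of over 25% in size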
#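 20 mM phosphate pH 7.0 + 0.01% (detergent screen) or 0.0001% Triton X-100; 5.3 nM AmpC reagent; cpd preinc 15 min RT; nitrocefin (800 uM stock) to start; A480 q20 s × 4 min; Activity was normalised to no-enzyme and no-compound control wells.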
# HCV confirm – confirmation of hepatitis C virus inhibitors; shares compounds with HCV inhibitor; HCVcc-Cre infectious virus cell assay, luciferase, inhibition; Potency, µM (highest dose often 41.8 µM), without a hit: at the highest dose activity, negative = inhibition, usual class: inhibitors; actives 78% (n = 640); AID 720575; further: nearly all actives have a fitted effect of over 80% in size
# HCV host tox – counter-screen for HCV inhibitors: host cell cytotoxicity; shares compounds with HCV inhibitor; HCV host cell line cytotoxicity counterscreen; Potency, µM (top dose mostly 41.8 µM), for inactives: top-dose activity change, negative = cytotoxicity, hits mostly inhibitors; actives 22% (n = 640);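 further: 44 h compound exposure; on the % scale 0 is the no-effect control and ±100 the full control effect; nearly all actives have a fitted effect of over 55% in size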
# Active calls of the source: *; ? = inconclusive; . = no result given; [ ] = dose if it differs, or a comment. Only some compounds are listed: those with a hit (about 11% of all), similar ones and a draw of the others. The call rests on the fitted dose curve; in most records, active means well fitted curve in the direction sought with a large enough effect; inconclusive means small, poorly fitted or top-dose-only effect, or another doubt; inactive means no such curve, though single readings can be large; an effect the other way counts as inactive or inconclusive. Potency means the concentration at half of the fitted maximal effect.
SMILES,AmpC no deterg,Pf growth 96h,AMA1 RON2 block,Pf growth 48h,HCV inhibitor,AmpC inh detg,HCV confirm,HCV host tox
CCOC(=O)CC(=O)CSc1nc2sc(C)cc2c(=O)n1Cc1ccco1,-39%,.,19%,4.7µM*,?,-1%,11µM*,25%
O=C(Nc1c(C(=O)Nc2ccc(F)cc2)oc2ccccc12)c1ccccc1F,.,.,.,.,.,12%,.,.
Cc1ccc(C(=O)NC2CCN(Cc3ccccc3)CC2)cc1S(=O)(=O)N1CCOCC1,32%,?,-12%,-16%,?,?,.,.
COc1ccc(Br)cc1/C=N/NC(=O)c1cc(Br)ccc1O,-27%,5%,.,4%,.,-2%,.,.
Cc1ccc(NC(=O)CCc2c(C)nc3nc(C)nn3c2C)c(Cl)c1,.,.,.,.,.,-2%,.,.
CCc1ccc(C(=O)CN(C#N)c2nc(C)cc(C)n2)cc1,2%,?,10%,0%,?,-2%,.,.
O=C(CC1S/C(=N/N=C/c2cccs2)NC1=O)Nc1ccc(Cl)c(Cl)c1 (stereo not drawn),-25%,?,-1%,17%,11%,1%,.,.
CC1=C(c2ccc(F)cc2)S(=O)(=O)N=C1N1CCC(C(=O)NCCc2ccco2)CC1,.,.,.,.,.,-2%,.,.
CCC(C)NC(=O)c1nn(-c2ccc(C)cc2)c(=O)n(C)c1=O (stereo not drawn),.,.,.,.,.,0%,.,.
Cc1ccc2nc3c(cc(C#N)c(=O)n3-c3nnc(SCc4ccc(F)cc4)s3)c(=O)n2c1,.,.,.,.,.,-6%,.,.
CCOC(=O)C1=C(CN2CCCCC2)NC(=O)NC1c1ccc(C)cc1 (stereo not drawn),.,.,.,.,.,-3%,.,.
COc1ccccc1CNc1nc2nc(C)c(Cl)c(C)n2n1,.,.,.,.,.,-1%,.,.
Cc1cc2n(n1)CCCN2C(=O)Nc1ccc(Cl)cc1,.,.,.,.,.,9%,.,.
Cc1ccc(Cn2c(C)c(CNCC(C)c3ccccc3)c(C(=O)O)c2C)cc1 (stereo not drawn),.,.,.,.,.,1%,.,.
CCOc1nc(-c2ccccc2O)nc2ccccc12,-16%,19%,-10%,23%,?,4%,6.3µM*,0.89µM*
O=C(Nc1ccc(S(=O)(=O)Nc2ccccc2)cc1)c1ccc(CN2CCOCC2)cc1,-16%,32%,-7%,?,2.2µM*,1%,1.8µM*,-93%
CCN(CC)C(=O)CSc1nc2cc3c(cc2c(=O)n1Cc1ccc(OC)cc1)OCO3,-17%,27%,-7%,?,?,-1%,5.6µM*,12%
O=C(Nc1ccc(Oc2ccccc2)cc1)C1CCN(c2c3c(nc4ncnn24)CCC3)CC1,-10%,27%,75%,?,25µM*,-4%,.,.
O=C(Nc1ccc(Cl)c(-c2nc3ccccc3o2)c1)c1cccc2c(Cl)cccc12,.,.,.,.,.,0%,.,.
CCCCCn1c(=O)[nH]c2cc(C(=O)NCCCN3CCC(C)CC3)ccc2c1=O,9%,?,-4%,?,4.5µM*,-12%,16µM*,39%
COc1ccc(/C=N/Nc2nc(-c3cccc(S(=O)(=O)N4CCCC4)c3)cs2)c(OC)c1,-55%,?,8%,13µM*,4µM*,-7%,10µM*,-41%
CC1CCCN(S(=O)(=O)c2cc3c(cc2Cl)NC(=O)CO3)C1 (stereo not drawn),.,.,.,.,.,29%,.,.
Cn1ncc2c(NCCc3ccccc3)nc(Cl)nc21,.,.,-7%,.,?,.,25µM*,-7%
N=c1scc(-c2ccccc2)n1/N=C/c1ccco1,-39%,?,29%,0%,?,?,25µM*,-30%
COc1ccc(OC)c2nc(-c3ccc4c(c3)OCO4)ccc12,29%,422%,6%,.,4.5µM*,-3%,8.9µM*,24%
SMILES,AmpC no deterg,Pf growth 96h,AMA1 RON2 block,Pf growth 48h,HCV inhibitor,AmpC inh detg,HCV confirm,HCV host tox
Cc1cc(N2CCN(c3ccccc3)CC2)nc(-c2ccccc2O)n1,-15%,-18%,-18%,.,?,-4%,.,.
COc1ccccc1NS(=O)(=O)c1cc(NC(=O)/C=C/c2cccs2)ccc1N1CCOCC1,-20%,?,-4%,12µM*,?,?,20µM*,10%
S=C(NCC1COc2ccccc2O1)Nc1ccccc1 (stereo not drawn),-19%,?,-19%,1%,5%,1%,.,.
c1ccc2c(N3CCCCC3)ncnc2c1,-1%,58%,-4%,3%,?,2%,.,.
COc1ccc(CNC(=O)CSc2nc(-c3ccc(OC)c(OC)c3)cc(C(F)(F)F)n2)cc1,.,.,.,.,.,2%,.,.
CC#CC[N+](C)(C)CCCCCCCCCCCC,89%,0.59µM*,-2%,2.9µM*,5µM*,-4%,14µM*,-42%
Cc1cc(C)n(-c2ccc(C(=O)Nc3ccc4c(c3)OCCO4)cc2)n1,-7%,-3%,3%,31%,?,-3%,?,-29%
Cc1ccc(C)c(OCCC(=O)OCC(=O)Nc2cccc(S(=O)(=O)N3CCCC3)c2)c1,-17%,3%,-6%,-1%,22%,-3%,.,.
COc1ccc(NC(=O)CCn2c(=O)c3cccn3c3cccnc32)c(OC)c1,.,.,.,.,.,4%,.,.
Nc1nc(N)nc(-c2ccc(Oc3ccccc3)cc2)n1,-10%,-5%,-3%,.,7%,-1%,.,.
Cc1cc(S(=O)(=O)Nc2ccc3ccccc3c2)c(C)s1,-22%,.,6%,-7%,?,-7%,22µM*,?
Cc1cc(C)nc(/N=C(\N)Nc2ccc(CC(=O)OC(C)C)cc2)n1,-21%,?,-2%,2%,3.5µM*,-8%,2.8µM*,-93%
CC(C)NC1CCC(Nc2ccnc3cc(Cl)ccc23)CC1 (stereo not drawn),.,.,0%,.,2.8µM*,.,4µM*,-72%
CCCCn1c(=N)n(CC(O)COc2cccc(C)c2)c2ccccc21 (stereo not drawn),1%,?,-9%,7.4µM*,8.9µM*,-8%,14µM*,?
COc1cc(NC(=O)c2ccccc2OCc2ccccc2)cc(OC)c1OC,61%,-19%,-2%,9.3µM*,?,-11%,14µM*,12%
COc1ccc2oc(=O)c(-c3nnc(NCc4ccco4)s3)cc2c1,-9%,0%,-21%,55%,4.5µM*,1%,-20%,?

# Screening data from PubChem BioAssay.
